# Reference: PubChem BioAssay (NCI)
# The panel holds about 79,000 compounds, 15% with a hit somewhere; the sample as a whole holds those more often. Values without a mark were called inactive. Calls of active or inactive are those of the source. No stated cut-off is given here; in the data, active means growth inhibition above about 70%; inactive means the rest.
# Tests used:
# [1] = NCI Yeast Anticancer Drug Screen. Data for the rad50 strain (AID 155);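 further: 0% = growth of vehicle-only cultures of the same strain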; details: S. cerevisiae rad50 strain growth inhibition, active compounds read high
# Procedure, shortened: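 Growth of the mutant yeast was measured after compound exposure and referenced to vehicle-treated cultures.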
# [2] = NCI Yeast Anticancer Drug Screen. Data for the mec2-1 strain (AID 157); details: S. cerevisiae mec2-1 strain, active compounds read high
# Procedure, shortened: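 Using mec2-1 yeast: add compound, measure growth, express inhibition versus vehicle-treated cultures.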
# [3] = NCI Yeast Anticancer Drug Screen. Data for the sgs1 mgt1 strain (AID 161);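 further: 0% = growth of cultures given vehicle only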; details: S. cerevisiae sgs1 mgt1 strain, active compounds read high
# Procedure, shortened: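 Growth of a repair-deficient yeast mutant was monitored after compound treatment and expressed as inhibition relative to vehicle-treated cultures.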
# [4] = NCI Yeast Anticancer Drug Screen. Data for the cln2 rad14 strain (AID 165);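 further: 0% = growth equal to vehicle treated cultures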; details: S. cerevisiae cln2 rad14 strain, active compounds read high
# Procedure, shortened: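 Yeast strain cln2 rad14, bearing defects in cell cycle control and DNA repair, serves as the test system; values reflect growth inhibition compared with vehicle.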
# [5] = NCI Yeast Anticancer Drug Screen. Data for the bub3 strain (AID 167); details: S. cerevisiae bub3 mutant strain, active compounds read high
# Procedure, shortened: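 Whole-cell yeast assay. The mutant strain was incubated with compounds, and growth inhibition was determined by comparison with vehicle-treated cells.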
# [6] = NCI Yeast Anticancer Drug Screen. Data for the mlh1 rad18 strain (AID 175); details: S. cerevisiae mlh1 rad18 strain growth inhibition, active compounds read high
# Procedure, shortened: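 Steps: expose repair-defective yeast to compound; measure growth; express inhibition against vehicle-treated controls.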
# [7] = at 5.0 µM (retest, dose inferred, filed as 0.5)
# [8] = at 50.0 µM (retest, dose inferred, filed as 5.0)
SMILES,"growth inhibition [1, 7]","growth inhibition [1, 8]",growth inhibition ([1]; at 50.0 µM),"growth inhibition [2, 7]","growth inhibition [2, 8]",growth inhibition ([2]; at 50.0 µM),"growth inhibition [3, 7]","growth inhibition [3, 8]",growth inhibition ([3]; at 50.0 µM),"growth inhibition [4, 7]","growth inhibition [4, 8]",growth inhibition ([4]; at 50.0 µM),"growth inhibition [5, 7]","growth inhibition [5, 8]",growth inhibition ([5]; at 50.0 µM),"growth inhibition [6, 7]","growth inhibition [6, 8]",growth inhibition ([6]; at 50.0 µM)
Nc1nc(N)c2nc(CNc3ccc(C(=O)NC(CCC(=O)O)C(=O)O)cc3)cnc2n1 (centres undefined),-4%,30%,64.8%,-3%,91% (active),97.8% (active),-2%,-19%,34.5%,5%,-47%,-48.9%,0%,-47%,74.8% (active),-1%,-19%,83.5% (active)
Cc1ccc(C2SCc3nc4ccccc4n32)cc1 (centres undefined),-4%,51%,31.2%,-38%,39%,20.8%,-26%,57%,49.1%,2%,46%,34%,-2%,93% (active),70.4% (active),13%,86% (active),48.9%
Nc1nc(N)c2c(ccc3c2ccn3Cc2cccc([N+](=O)[O-])c2)n1,39%,60%,19.9%,70% (active),90% (active),0.75%,56%,67%,54.4%,38%,53%,57.5%,43%,51%,83.5% (active),29%,46%,14.6%
CC(C)(C)c1ccc(O)c(C2CCCCC2)c1,5%,99% (active),99.3% (active),-3%,100% (active),99.7% (active),-1%,99% (active),99.5% (active),-3%,99% (active),99.5% (active),2%,99% (active),96.4% (active),-1%,100% (active),99% (active)
c1ccc2c(c1)C[n+]1ccc3ccccc3c1-c1c3ccccc3cc[n+]1C2,8%,28%,64.2%,6%,20%,13.4%,11%,40%,69.8%,1%,18%,53%,-2%,4%,7.85%,7%,21%,65.8%
N#Cc1c(-c2ccc(Cl)cc2)c(-c2ccc(Cl)cc2)nn(CCOC(=O)CCC(=O)O)c1=O,8%,76% (active),89% (active),-3%,76% (active),88.8% (active),22%,66%,78.1% (active),-3%,86% (active),85.2% (active),16%,83% (active),84% (active),8%,81% (active),87% (active)
O=Nc1ccccc1N=O,48%,99% (active),99.5% (active),30%,99% (active),99.4% (active),59%,99% (active),99.2% (active),36%,97% (active),98.3% (active),80% (active),99% (active),99.3% (active),91% (active),99% (active),99.4% (active)
COc1nc(Nc2ccc(/C=C/c3ccc(Nc4nc(OC)nc(N(CCO)CCO)n4)cc3S(=O)(=O)O)c(S(=O)(=O)O)c2)nc(N(CCO)CCO)n1,-4%,53%,14.2%,-4%,37%,58.9%,-3%,51%,45.8%,-1%,17%,5.8%,-4%,28%,3.2%,0%,49%,80.4% (active)
CC1OC(OC2C(OC3CCC4(C)C(CCC5(C)C4CC=C4C6CC(C)(C)CCC6(CO)C(O)CC45C)C3(C)C)OC(C(=O)O)C(OC3OC(COC4OC(CO)C(O)C(O)C4O)C(O)C(O)C3O)C2O)C(O)C(O)C1O (centres undefined),-21%,99% (active),92.7% (active),-22%,100% (active),94.2% (active),-14%,98% (active),94.4% (active),15%,99% (active),92.5% (active),-9%,99% (active),93.4% (active),9%,99% (active),93.5% (active)
CN(C)CCC(/C=C/c1ccccc1)=N\Nc1c(F)c(F)c(F)c(F)c1F,-2%,8%,58%,-2%,1%,8.9%,2%,-8%,35.4%,-3%,6%,-3.55%,1%,-14%,40%,-4%,-2%,86.8% (active)
CC(C)N=C1NS(=O)(=O)c2ccccc21,-2%,-1%,5.5%,-2%,0%,-3.75%,0%,-4%,-0.4%,0%,-2%,17.8%,-3%,-2%,21.4%,-5%,0%,2.6%
Cc1ccc(C(=Nc2ccccc2)N=P(c2ccccc2)(c2ccccc2)c2ccccc2)cc1,56%,98% (active),90.6% (active),45%,99% (active),91.9% (active),46%,100% (active),90.5% (active),39%,99% (active),89.5% (active),45%,99% (active),88.2% (active),61%,99% (active),91.5% (active)
CCOC(=O)NC(c1ccc(C(NC(=O)OCC)P(=O)(O)NC23CC4CC(CC(C4)C2)C3)cc1)P(=O)(O)NC12CC3CC(CC(C3)C1)C2 (centres undefined),-8%,-6%,60.4%,5%,-10%,84.2% (active),-8%,-24%,81% (active),-30%,-2%,71.8% (active),13%,-7%,91% (active),-31%,-21%,76.4% (active)
